Experimental data: PubChem BioAssay (EPA / NIEHS)
Records with an inconclusive call do not appear. The source made the active and inactive calls. Rule for the calls: active = hit-call score of the fitted dose curve at least 0.9, where 1 is the maximum; inconclusive = response in the unintended direction; inactive = score below 0.9.

Target: Nuclear receptor subfamily 1 group I member 2 (Homo sapiens) (UniProt O75469)
Test: NVS_NR_hPXR: NovaScreen (NVS) Nuclear Receptor Binding Assay for human Pregnane X Receptor (PXR) (AID 2283365);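 note: a drop in FRET signal versus DMSO baseline means the compound binds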
Description: NVS_NR_hPXR is a biochemical, single-readout assay that uses extracted gene-proteins in a cell-free assay. Measurements were taken 2 hours after chemical dosing in a 384-well plate.NVS_NR_hPXR is one of one assay component(s) measured or calculated from the NVS_NR_hPXR assay. It is designed to make measurements of fluorescent resonance energy transfer, a form of binding reporter, as detected with fluorescent resonance energy transfer signals by Time-Resolved Fluorescence Resonance Energy Transfer (TR-FRET) technology.Data from the assay component NVS_NR_hPXR was analyzed into 1 assay endpoint. This assay endpoint, NVS_NR_hPXR, was analyzed in the positive analysis fitting direction relative to DMSO as the negative control and baseline of activity. Using a type of binding reporter, loss-of-signal activity can be used to understand changes in the binding as they relate to the gene NR1I2. Furthermore, this assay endpoint can be referred to as a primary readout, because the performed assay has only produced 1 assay endpoint. To generalize the intended target to other relatable targets, this assay endpoint is annotated to the nuclear receptor intended target family, where the subfamily is non-steroidal.
Binding assays used specific radioligands (tritiated, iodinated) with non-radioactive competitive displacement ligands in agonist or antagonist protocols (as indicated) and various reference compounds and inhibitors to titrate specific binding to receptors and transporters. Most enzyme assays (CYPs, kinases, phosphatases, proteases, HDACs) used recombinant protein and specific substrates (fluorescence mostly, some colorimetric and radioactive) and inhibitors, followed by a biochemical separation of substrate and product. All assays for the biochemical HTS were initially run in duplicate at a single concentration (10 uM for CYP450 assays and 25 uM for all others). […] Each assay was run with positive and negative controls, and concurrent controls on every plate. The follow-up (secondary) screen tested active chemical-pairs in concentration series, as well as a few additional assays not tested in the primary screen, some selected negative inactives, and several cases re-run in the concentration series for confirmatory purposes.

Nuclear receptor subfamily 1 group I member 2 (Homo sapiens), sequence (O75469 whole entry, looked up): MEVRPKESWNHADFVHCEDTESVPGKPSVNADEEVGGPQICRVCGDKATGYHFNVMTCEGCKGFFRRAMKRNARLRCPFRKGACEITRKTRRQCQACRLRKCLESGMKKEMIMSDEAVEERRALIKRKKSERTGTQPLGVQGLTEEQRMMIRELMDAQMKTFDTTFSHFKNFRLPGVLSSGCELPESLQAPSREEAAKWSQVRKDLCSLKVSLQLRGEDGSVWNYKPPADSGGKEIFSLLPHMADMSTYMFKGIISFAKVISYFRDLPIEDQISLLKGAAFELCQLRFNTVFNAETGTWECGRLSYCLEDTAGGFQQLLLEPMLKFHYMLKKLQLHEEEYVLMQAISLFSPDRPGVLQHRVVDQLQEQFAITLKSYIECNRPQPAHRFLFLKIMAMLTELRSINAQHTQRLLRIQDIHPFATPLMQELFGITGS

outcome, inactive:
CC1(C)C(=O)N(Br)C(=O)N1Br, Nc1cccc(N)c1, CN(C)c1ccc(Cc2ccc(N(C)C)cc2)cc1, CC(=O)OCCC(C)C, COC(=O)c1ccccc1O, O=C(O)c1cc(N=Nc2ccc(S(=O)(=O)Nc3ccccn3)cc2)ccc1O, NC(=O)NO, COc1cccc(-c2ccc(/C=C\CN3CCCCCC3)cc2Cl)c1, Cc1ccc(N)cc1O, C=CCCCCCCCCC(=O)O
